Results: PubChem BioAssay (NCI)
Compounds without any hit were thinned out: in the full panel of roughly 83,000, 20% have a hit.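 Single-dose data. Exposure time 48 hours. Values below 10 considered active.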 Values without a mark were called inactive. The source made the active and inactive calls.

Legend:
Test in all cases: NCI-60 one-dose screen, 48 h (100 = growth as untreated, 0 = no growth, -100 = all killed)
Conditions in all cases: 10 µM unless noted
[1] = test system: NCI-H226 lung
[2] = test system: NCI-H322M lung
[3] = test system: HOP-62 NSCLC
[4] = test system: NCI-H460 lung
[5] = test system: HOP-92 NSCLC
[6] = test system: NCI-H522 lung
[7] = test system: A549/ATCC NSCLC
[8] = test system: 786-0 renal
[9] = test system: COLO 205 colon
[10] = test system: DU-145 prostate
[11] = test system: K-562 leukemia
[12] = test system: MALME-3M melanoma
[13] = test system: MDA-MB-231 breast
[14] = test system: RXF 393 renal
[15] = test system: SF-268 CNS
[16] = test system: SF-295 CNS
[17] = test system: SF-539 CNS
[18] = test system: UACC-257 melanoma
[19] = test system: M14 melanoma

| Compound | growth [1] | growth [2] | growth [3] | growth [4] | growth [5] | growth [6] | growth [7] | growth [8] | growth [9] | growth [10] | growth [11] | growth [12] | growth [13] | growth [14] | growth [15] | growth [16] | growth [17] | growth [18] | growth [19] |
| --- | --- | --- | --- | --- | --- | --- | --- | --- | --- | --- | --- | --- | --- | --- | --- | --- | --- | --- | --- |
| COCCNC(=O)Nc1ccc2nc(-c3cccs3)c(-c3cccs3)nc2c1 | 92.8% | 98.6% | 101% | 88.7% | 80.8% | 76.6% | 87.5% | 96.9% | 107% | 96.2% | 83.3% | 94.8% | 92.3% | 82.5% | 102% | 78.6% | 85.6% | 103% | 103% |
| Oc1c(I)cc(I)cc1CNCc1ccccn1 | 62.5% | 40.1% | 28.3% | 19.9% | 63.2% | 4.61% (active) | 23.6% | 36.1% | 74.1% | 49.9% | 20.9% | 42.5% | 38.3% | 70.2% | 36.8% | 25.7% | 20.2% | 15.4% | 8.61% (active) |
| COc1ccc(/C=C(\C#N)n2nnc3cc(Cl)ccc32)cc1 | 12.8% | 6.1% (active) | 40.8% | 1.99% (active) | -2.3% (active) | -15.7% (active) | 14.4% | -16.7% (active) | -13.2% (active) | -14.9% (active) | 8.41% (active) | 34.6% | -56.3% (active) | -55.2% (active) | 27.6% | -20.9% (active) | -60.5% (active) | 53% | -19.1% (active) |
| O=C1/C(=C/c2ccccc2O)CC/C1=C\c1ccccc1O | 82.9% | 96.4% | 94% | 68.9% | 20% | 56% | 93.8% | 54.3% | 107% | 46.1% | 7.41% (active) | 80.4% | 44.3% | 67.5% | 71.3% | 98.6% | 82.3% | 86.3% | 61.3% |
| N=C(N)c1ccc(-c2ccc(-c3ccc(Cl)c(Cl)c3)s2)nc1 | 86.9% | -5.24% (active) | 36.6% | -61.6% (active) | 77.3% | -34.5% (active) | -45.6% (active) | -25.8% (active) | -40.5% (active) | -76.5% (active) | -23.4% (active) | 60.5% | -27.1% (active) | 79.5% | 46.8% | 0.36% (active) | 23.1% | 87.9% | 36.1% |
| Oc1c(Br)cc(Br)c2ccc(Cn3cc(-c4ccc(C(F)(F)F)cc4)nn3)nc12 | 85% | 103% | 98.9% | 103% | 21.5% | -43.5% (active) | 103% | 96.9% | 59.7% | 46.2% | 6.39% (active) | 16.7% | 96.3% | 1.8% (active) | 85.7% | 105% | 56.2% | 54.9% | 48.6% |
| C#COc1cccc(Nc2c(C#N)cnc3ncc(NC(=O)CCl)cc23)c1 | 57.2% [6.25 µM] | 53.1% [6.25 µM] | 32.8% [6.25 µM] | 11.8% [6.25 µM] | 54.5% [6.25 µM] | -69.4% [6.25 µM] (active) | 31.2% [6.25 µM] | -23.4% [6.25 µM] (active) | 17.5% [6.25 µM] | 33.2% [6.25 µM] | 6.93% [6.25 µM] (active) | 76.9% [6.25 µM] | 20.9% [6.25 µM] | 54% [6.25 µM] | 6.32% [6.25 µM] (active) | 42.1% [6.25 µM] | -7.95% [6.25 µM] (active) | 47.1% [6.25 µM] | 41.2% [6.25 µM] |
